# Many of the other results were omitted from the sample, so hits are more common in it than they were.
# Shiga toxin inh – Shiga toxin inhibition; Vero cells, Shiga toxin protein synthesis inhibition reporter; inhibition, % at 38.7 µM; 290,000 tested, 9.2% active; in the data active = inhibition mostly above about 28%, no sharp cut-off; inactive = mostly below about 43%; also: 0% is about no effect
# LmPK inh – blocks Leishmania mexicana pyruvate kinase activity; Q27686; purified LmPK, Kinase-Glo ATP luminescence, 1 h; Potency, µM (top dose mostly 57.5 µM), inactives show at the highest dose activity change, negative = inhibition, hits mostly inhibitors; 290,000 tested, 0.37% active; AID 1721; also: potency is read from the fitted curve at half-maximal effect; % is scaled to controls: 0 for no effect and ±100 for the full control effect
#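 ATP generated from ADP (0.1 mM) and PEP (0.5 mM) by 0.1 nM LmPK over 1 h at room temperature (pH 7.2 imidazole buffer) was detected by coupled luciferase luminescence. Values were normalized to uninhibited and no-enzyme wells.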
# RE007 growth inh – less growth of the S. pombe RE007 Vpr strain | S. pombe RE007 Vpr strain, BacTiter-Glo ATP luminescence, 24 h | Potency, µM (series often up to 92.2 µM), without a hit: at the top dose activity change, negative = less growth, most hits filed as inhibitors | 360,000 tested, 0.21% active | AID 651644; active = well fitted falling curve with a large enough effect; inconclusive = small, poorly fitted or top-dose-only effect; inactive = no such curve, though single readings can be large or run the other way; also: potency is read from the fitted curve at half-maximal effect; % is scaled to controls: 0 for no effect and ±100 for the full control effect; nearly all actives have a fitted effect of over 50% in size
#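 Fission yeast RE007 carrying one integrated HIV-1 vpr copy, seeded at OD 0.01 in PMG+AL medium with 23 nL pinned compound. Grown 24 h at 30 degrees; viability read by BacTiter-Glo luminescence after 5 min.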
# CHX counter – counter-screen for Shiga toxin inhibitors: cycloheximide protein synthesis inhibition; cell reporter, cycloheximide protein synthesis inhibition counterscreen; max response, %; 300,000 tested, 12% active; in the data active = max response mostly above about 13%, no sharp cut-off; inactive = mostly below about 14%; also: read at 38.3 µM for the half of the compounds with a filed dose; 0% is about no effect
# FBPA Giardia inh – blocks Giardia fructose-bisphosphate aldolase activity. purified Giardia FBPA. Potency, µM (highest dose often 59.6 µM), without a hit: at the top dose activity, negative = inhibition, actives largely listed as inhibitors. 290,000 tested, 0.71% active; also: potency is read from the fitted curve at half-maximal effect; % is scaled to controls: 0 for no effect and ±100 for the full control effect; nearly all actives have a fitted effect of over 55% in size
# Target sequence (A8B2U2 whole entry, looked up): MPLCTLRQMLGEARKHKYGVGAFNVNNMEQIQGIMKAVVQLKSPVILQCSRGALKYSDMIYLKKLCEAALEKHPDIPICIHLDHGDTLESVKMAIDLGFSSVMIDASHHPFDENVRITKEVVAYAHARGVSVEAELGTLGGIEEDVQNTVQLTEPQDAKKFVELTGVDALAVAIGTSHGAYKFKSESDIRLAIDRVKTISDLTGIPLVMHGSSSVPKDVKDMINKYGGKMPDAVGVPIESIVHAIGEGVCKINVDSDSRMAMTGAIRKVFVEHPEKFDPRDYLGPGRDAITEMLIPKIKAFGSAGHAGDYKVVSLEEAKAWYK
#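 40 nM FBPA preincubated 10 min at RT with compound (up to 57.5 uM final), then substrate plus GAPDH/TPI/NAD/arsenate coupling and diaphorase/resazurin added. Fluorescence read after 20 min at RT, 525/598 nm.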
# Tb PYK inh – inhibitors of Trypanosoma brucei pyruvate kinase; Q57TT1; 410,000 tested, 0.12% active; Potency, µM (top dose mostly 76.8 µM), without a hit: top-dose activity, negative = inhibition, hits mostly inhibitors; TbPYK enzyme, Kinase-Glo Plus ATP luminescence, 45 min; AID 624173; also: potency is read from the fitted curve at half-maximal effect; % is scaled to controls: 0 for no effect and ±100 for the full control effect; nearly all actives have a fitted effect of over 50% in size
#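 Glycolytic pyruvate kinase of T. brucei was incubated with substrate, test compound and 130 uM ADP for 45 minutes at room temperature. Luminescent Kinase-Glo Plus signal was measured after 10 minutes.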
# * hit, by the source's call; ? = inconclusive; nt = not tested or not shown. Unless noted, calls follow the shape of the dose curve; as a rule, active = well fitted curve in the direction sought with a large enough effect; inconclusive = small, poorly fitted or top-dose-only effect, or another doubt; inactive = no such curve, though single readings can be large; an effect the other way counts as inactive or inconclusive.
SMILES,Shiga toxin inh,LmPK inh,RE007 growth inh,CHX counter,FBPA Giardia inh,Tb PYK inh
CCOC(=O)c1c(-c2ccc(-c3ccccc3)cc2)csc1NC(=O)CCN1CCOCC1,-10,-1%,-1%,-4,0%,-5%
COc1ccc(NC(=O)c2cnc(N3CCCCC3)c3ccccc23)cc1Cl,nt,nt,nt,nt,nt,-1%
CC(C)(C)OC(=O)C[C@H]1C/C=C\C[C@H](CC(=O)N[C@H](CO)Cc2ccccc2)C(=O)N2CCC[C@@H]2COC1=O,nt,nt,9%,nt,nt,2%
O=C(COc1ccc2ccccc2c1)N1CCN(Cc2c[nH]c3ccccc23)CC1,19,-3%,-3%,17*,-30%,0%
CC(=O)c1ccc(N2Cc3ccccc3/C2=N\C(=O)Nc2ccc(Cl)cc2)cc1,33*,1%,6%,43*,3%,7%
CC(C)c1ccc(NC(=O)c2cccc3c2C(=O)N(C2CCCCC2)C3)cc1,nt,nt,nt,nt,nt,6%
CSc1cccc(NC(=O)C2CCN(C(=O)c3cnn(-c4ccccc4)c3-n3cccc3)CC2)c1,nt,nt,nt,nt,nt,1%
Cc1ccc(C(=O)O)cc1-c1ccc(/C=C2/NC(=O)N(c3ccccc3)C2=O)o1,114,9%,3%,19,?,?
Cc1cc(S(=O)(=O)NCc2ccccc2)ccc1OCC(=O)NCc1ccncc1,80*,-11%,0%,49*,nt,1%
Cc1ccc2nc(C)cc(N3CCOCC3)c2c1,38,-2%,-4%,1,-5%,-8%
O=C(C[C@@H]1C/C=C\CC[C@H](Cc2ccc(F)cc2)C(=O)OC[C@@H]2CCCN2C1=O)N[C@H](CO)Cc1ccccc1,nt,nt,-7%,nt,nt,-1%
Cc1[nH]n(-c2ccccc2)c(=O)c1N=Nc1ccc(C(=O)O)cc1,-5,2%,5%,10,-25%,0%
Cc1nnc(SCc2nc3ccccc3[nH]2)s1,17,-1%,25%,-2,-12%,2%
O=C(Nc1ccc(Nc2ccccc2)cc1)Nc1ccccc1Cl,97*,-15%,-10%,41*,-8%,-10%
CN(Cc1cc(-c2ccccc2)on1)C(=O)c1cc(COc2c(F)cccc2F)on1,70*,3%,4%,42*,-2%,2%
O=C(CNc1cccc(S(=O)(=O)N2CCCCC2)c1)Nc1cccc(F)c1,nt,nt,5%,nt,nt,-1%
FC(F)(F)c1cccnc1Oc1ccc(C2=NCCS2)cc1,59*,-3%,-6%,30*,-5%,1%
O=C(Nc1ccc(Cl)cc1)Nc1ccccc1Sc1ncc([N+](=O)[O-])s1,63*,3%,-24%,34*,-19%,-28%
Cc1ccc(C(=O)c2ccc(O)cc2)cc1C,52,0%,-23%,18*,1%,2%
COC(=O)c1cc(S(=O)(=O)C(C)C)c(S(C)=O)s1 (configuration not stated),27,2%,-1%,14*,4%,3%
O=CN1CCN(C(=O)c2ccc(-c3nc4ccccc4s3)s2)CC1,123*,-1%,3%,43*,0%,-3%
O=[N+]([O-])c1cccc(N/N=C/c2cc([N+](=O)[O-])ccc2O)c1,49*,0%,69%,28*,1%,3%
Cc1ccc(NC(=O)C(C)N2C(=O)c3ccccc3C2=O)cc1S(=O)(=O)N1CCOCC1 (configuration not stated),-16,-2%,-2%,8,1%,-8%
C/C(=N\NC(=O)c1cccc(C)c1)c1cccc(NC(=O)c2ccco2)c1,32,0%,-1%,19*,0%,-7%
O=C(Oc1ccc(Cl)cc1)N1CCCCC1,49*,-4%,?,35*,4%,4%
Cc1cc(C)c2c(=O)cc(CSc3nnc(-c4ccccc4)n3C)[nH]c2c1,nt,nt,nt,nt,nt,-3%
N=c1cc(C2(O)CCCCC2)n2c(nc3ccccc32)s1,89*,-26%,3%,48*,-17%,-16%
CSc1ccccc1OCc1cc(C(=O)N(C)CC2COCCO2)no1 (configuration not stated),61*,-4%,-23%,30*,nt,4%
C/C(=N/NC(=O)c1cccc(C)c1)c1c(O)cc(C)oc1=O,61*,-1%,-21%,31*,?,-1%

# Bioassay records (PubChem BioAssay)
